Measured values: PubChem BioAssay AID1321 (The Scripps Research Institute Molecular Screening Center, 2008)
In all, about 220,000 compounds went through this assay and about 2,600 (1.2%) were called active. The sample holds actives, similar compounds and a random draw of the others, so the mix is not that of the screen. Unmarked numbers belong to inactive results.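 The calls were made as follows: active = activation above the mean of all tested compounds plus 3 SD, set per screening run (cut at about 8.8% in these data); inactive = the rest.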

biological target: Wee1-like protein kinase (Homo sapiens) (UniProt P30291); assay: compounds stabilizing Wee1-luciferase fusion – cell-based, HeLa, Wee1K328M-luciferase, luminescence, primary screen (AID 1321); conditions: HeLa Luc-Wee1K328M stability, at 5 µM, active compounds read high, 100% = proteasome inhibitor MG132 effect;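 also: cells exposed to compound for 20 h before luminescence read; 0% = DMSO alone and 100% = MG132 at 30 µM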

SMILES	reporter increase
COc1ccc(CN2C(=O)C(C)S/C2=N/N=C/c2ccco2)cc1 (stereo not drawn)	5.4%
NC(=O)NC(=O)CSc1nc2cc([N+](=O)[O-])ccc2n1-c1cccc(C(F)(F)F)c1	0.4%
O=C(CSc1nnc(SCc2ccc(F)cc2)s1)Nc1ccc(C(=O)O)cc1	-1.55%
O=C(COC(=O)c1ccc[nH]c1=O)Nc1ccc2c(c1)OC(F)(F)O2	7.03%
C/C=C/c1ccc(OCCCCN2CCC(C)CC2)c(OC)c1	28.9% (active)
Cc1nnc(C)c2c(C)n(N)c(C)c12	3.05%
Cc1ccc(/C=N/NC(=S)NC2CCCCC2)o1	3.18%
CCOC(=O)COc1nc(C)cc(C(F)(F)F)c1C#N	8.86% (active)
Cc1ccsc1/C=N/n1c(=S)[nH]nc(C)c1=O	11.5% (active)
CCOC(=O)Cc1cc(=O)[nH]c(/N=C(\N)Nc2ccc(OC)cc2)n1	0.86%
Cc1ccc(NC(=S)Nc2ncccc2C)c(C)c1	11.8% (active)
COc1ccc(Cl)cc1NC(=O)CCN1CCOCC1	-3.24%
CSc1nc(-c2ccco2)nn1C(=O)c1ccccc1Cl	-1.69%
Cn1c(CSCC(=O)Nc2ccccc2)nnc1SCc1ccccc1	-1.68%
Oc1ccc2ccccc2c1C=Nc1ccccc1	-2.84%
O=C(CC1CCCCC1)NCc1ccco1	0.37%
C=CCn1c(-c2sc(-c3ccccc3)nc2C)n[nH]c1=S	-4.5%
O=C(CNCCC1=CCCCC1)Nc1ccccc1N1CCCCCC1	-2.9%
COC(=O)c1cccc([N+](=O)[O-])c1CS(=O)(=O)c1ccc(C)cc1	1.24%
CNC(=S)NNC(=O)c1oc2nc(-c3ccccc3)cc(-c3ccco3)c2c1N	-0.32%
Cc1[nH][nH]c(=O)c1N=Nc1ccccc1	3.8%

SMILES	reporter increase
O=C(CN1CCOCC1)Nc1c(-c2ccccc2)c2cc(Br)ccc2[nH]c1=O	-2.5%
COc1cc(OC)cc(C(=O)NC(=S)N2CCN(c3ccc(C(F)(F)F)cc3[N+](=O)[O-])CC2)c1	12.2% (active)
COc1ccc(CCNC(=O)COC(=O)C2CCCCC2)cc1	-1.3%
CCCCOC(=O)c1ccc(NC(c2ccc(C)cc2)P(=O)(OC)OC)cc1 (stereo not drawn)	8.49%
Cn1c(SCC(=O)c2ccc(F)cc2)nnc1-c1ccccn1	-0.76%
O=C(CNCc1cccs1)Nc1cc(S(=O)(=O)N2CCCC2)ccc1Cl	8.84% (active)
O=C(N/N=C/c1coc2ccccc2c1=O)c1cc2ccccc2o1	2.23%
CSc1nnc(-c2ccc(C(F)(F)F)cn2)o1	-1.5%
O=C(CCN1c2ccccc2Sc2ccccc21)Nc1ccccc1	0.76%
COc1ccccc1N1CCN(CCCCOc2ccc(F)cc2)CC1	1.24%
CC(C)S(=O)(=O)c1csc(NC(=O)Nc2ccc(Cl)cc2)c1Cl	14.2% (active)
O=C(Cn1cnc2ccccc2c1=O)Nc1cccc(S(=O)(=O)N2CCCCC2)c1	-0.22%
O=C(O)c1cc(Cl)c(Cl)cc1C(=O)Nc1cccc2ncccc12	-2.37%
CCOc1ccccc1C(=O)NCc1ccco1	-0.54%
O=C(COC(=O)c1ccc(F)cc1F)Nc1ncccn1	0.53%
S=c1[nH]nc(-c2cccs2)n1/N=C/c1cn(-c2ccccc2)nc1-c1ccc(Cl)cc1	-0.32%
O=C(Cn1ncc(N2CCCC2)c(Br)c1=O)c1ccc(Cl)cc1	9.08% (active)
NC(=S)N/N=C/c1ccc([N+](=O)[O-])cc1	-3.91%
O=C(O)C1CCN1C1CCCCC1 (stereo not drawn)	8.91% (active)
O=C1C2C3C=CC(C3)C2C(=O)N1c1ccc(S(=O)(=O)Nc2nccs2)cc1 (stereo not drawn)	-1.57%
O=c1c2ccccc2nnn1CSc1nnnn1-c1ccccc1	9.56% (active)

SMILES	reporter increase
O=[N+]([O-])c1cccc2ncccc12	-1.36%
CCOc1ccc(N2C(=O)CC(N(O)c3ccccc3)C2=O)cc1 (stereo not drawn)	7.01%
Cc1ccc(Nc2nnc(SCc3ccccc3)s2)cc1	0.21%
CCOc1ccc(CNC(=O)C2CCC(=O)N2C2CCCC2)cc1OC (stereo not drawn)	-2.75%
COc1ccc(CCN2C(=O)N(c3ccc(OC)cc3)C(=O)C2CC(=O)Nc2ccc(OC)cc2)cc1 (stereo not drawn)	-1.78%
Cc1cccc(NC(=O)/C=C/c2ccc3c(c2)OCO3)n1	9.34% (active)
Cc1cc(=O)[nH]c(N/N=C/c2ccc3c(c2)OCCO3)n1	3.95%
CCc1c(C)sc(NC(=O)/C=C/c2ccc3c(c2)OCO3)c1C(=O)OC	-2.27%
CSCCC(Nc1nc2ccccc2s1)C(=O)O (stereo not drawn)	1.41%
CCn1c(-c2ccncc2)n[nH]c1=S	1.46%
COc1ccccc1P(=O)(c1ccccc1)c1ccccc1NC(C)=O (stereo not drawn)	0.01%
Cc1onc(NC(=O)c2ccc([N+](=O)[O-])o2)c1Br	0.61%
O=C(NCc1ccccc1)c1ccc(S(=O)(=O)Nc2cccc(C(F)(F)F)c2)cc1	-0.38%
CC(C)c1ccc(Nc2ncccc2C#N)cc1	19.9% (active)
CC(=O)Nc1nc(C)c(-c2csc(Nc3ccc(S(N)(=O)=O)cc3)n2)s1	-1.97%
CC(C)(C)NC(=O)CN(C(=O)c1csnn1)c1ccccc1-c1ccccc1	10.2% (active)
CCN1/C(=C/C(=S)Nc2ccccc2)Sc2ccccc21	11.6% (active)
NC(=O)c1ccc(-c2csnn2)cc1	-2.32%
Cc1ccsc1/C=N/Nc1ccc(Cl)nn1	1.78%
CC1(C)CC(CNCCC(c2ccc(F)cc2)c2ccco2)CCO1 (stereo not drawn)	-2.08%
NS(=O)(=O)c1ccc(NC(=O)COC(=O)c2cc3ccccc3oc2=O)cc1	-2.85%
